# Screening results from PubChem.
# E coli growth-1: E. coli growth inhibition. hit rate 0.21% among 330,000. OD600 absorbance (no concentration beside the values). Escherichia coli growth, OD600, 23 h; active compounds read low;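 active = OD600 absorbance below the run mean of sample wells minus 3.6 SD, in any replicate, cut at about 0.56 in these data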
# AddAB inh: less growth of phage-infected E. coli with AddAB; E. coli expressing H. pylori AddAB, absorbance growth; inhibition, % at 11.9 µM; hit rate 0.29% among 330,000; AID 435030; in the data active = inhibition above about 12%;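 note: 0% = vehicle wells of infected cells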
# Tat transport: inhibitors of E. coli Tat protein transport; E. coli MC4100 TorA-mCherry Tat export, fluorescence; inhibition, % at 10 µM; hit rate 0.036% among 340,000;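 active = mean replicate inhibition at least 50% and at least half of replicates individually reaching 50%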;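 note: exported cargo escapes ClpAP degradation while cytoplasmic cargo is degraded and loses fluorescence; 0% = median of neutral control wells and 100% = median of NaSCN control wells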
# E coli growth-2: reduces bacterial viability in AddAB counter-screen; E. coli V3065 growth, OD600 absorbance, 18 h; inhibition, % at 11.9 µM; hit rate 0.27% among 330,000;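 active = inhibition above the campaign's mean inhibition across all tested compounds plus 3 SD, cut at about 9.9% in these data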;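 note: uninfected addAB+ strain grown without phage in ampicillin broth; 0% = DMSO wells and 100% = ciprofloxacin 0.95 µg/ml wells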
# phage Ecoli inh: E. coli growth loss with phage present; growth absorbance; inhibition, % at 11.9 µM; hit rate 0.26% among 360,000; AID 651602; in the data active = inhibition above about 11%
# AddAB conf: confirmation screen: growth loss of phage-infected E. coli expressing H. pylori AddAB; shares compounds with AddAB inh; E. coli V3065 expressing H. pylori AddAB, T4 phage, OD; T4 phage with gene 2 nonsense mutations; inhibition, % at 11.9 µM; hit rate 64% among 880; AID 488942;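 active = mean inhibition above a set limit taken from the earlier primary screen, cut at about 13% in these data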;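 note: higher means less bacterial growth since AddAB block lets phage replicate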
# RecBCD counter: counter-screen: growth loss of RecBCD+ E. coli with mutant T4 phage | shares compounds with AddAB inh | E. coli V66 + mutant T4 phage, OD growth | inhibition, % at 11.9 µM | hit rate 73% among 880;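 active = mean inhibition above the mean of solvent-only control wells plus 3 SD, cut at about 4% in these data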;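 note: optical density read after an 18 h incubation at 37 °C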
# Bact viability: counter-screen: bacterial growth inhibition. shares compounds with AddAB inh. AID 488956. bacterial viability, absorbance (AddAB counterscreen). inhibition, % at 11.9 µM. hit rate 35% among 880; in the data active = inhibition above about 25%
# Numbers without * were called inactive; · = no result shown. Shown are actives, neighbours in structure and some others; about 0.5% of the full set was active somewhere.
SMILES,E coli growth-1,AddAB inh,Tat transport,E coli growth-2,phage Ecoli inh,AddAB conf,RecBCD counter,Bact viability
CN1CCN(C(c2ccccn2)c2cc(Cl)c3cccnc3c2O)CC1 (stereo not drawn),0.62,5,-7,-1,8,·,·,·
CCCCCCCCCC[n+]1cccc(C(=O)N(CC)CC)c1,0.68,0,-8,-1,4,·,·,·
COc1cccc(C=NNC(=O)c2ccc(-c3ccccc3)cc2)c1O,0.72,·,·,·,·,·,·,·
Cc1cc(C)nc(NS(=O)(=O)c2ccc(N=NN(C)C)cc2)n1,0.68,3,-12,0,1,·,·,·
Cc1ccc(S(=O)(=O)Nc2ccc(S(=O)(=O)Nc3nccs3)cc2)c([N+](=O)[O-])c1,0.67,16*,-4,9,10,6,4.1*,8
CCOC(=O)CSc1nc2cc(C(=O)N3CCCC3)ccc2c(=O)n1Cc1ccccc1,0.71,-1,-3,-3,1,·,·,·
O=C(NN1C(=O)CSC1=S)C(=O)NN1C(=O)CSC1=S,0.66,12*,-7,12*,13*,34*,16*,28*
Nc1ccc(CCC(=O)N2CCCC2)cc1,0.71,·,2,·,2,·,·,·
O=S(=O)(NC1CCCC1)c1cccc(-c2nnc(-c3ccccc3)o2)c1,0.66,2,-6,-1,·,·,·,·
Cc1ncc([N+](=O)[O-])n1CCOC(=O)c1ccccc1,0.63,2,5,1,1,·,·,·
Oc1ccc(Cl)cc1CNCc1ccc(Cl)cc1,0.61,4,-3,0,5,·,·,·
Cc1ccc(S(=O)(=O)CCC(=O)Nc2ccc(S(=O)(=O)N(C)C)cc2)cc1,0.64,97*,·,96*,·,-5,0,-2
CC1(C)CC(=O)C(C=Nc2ccc(O)cc2)=C(O)C1,0.67,0,3,0,1,·,·,·
c1ccc2nc(-c3ccc(N4CCOCC4)cc3)ccc2c1,0.68,40*,-1,43*,4,-4,-1,-4
COc1ccc(N2CCN(C(CNC(C)=O)c3ccco3)CC2)cc1 (stereo not drawn),0.71,1,15,3,4,·,·,·
CCc1ccc(C(C(=O)NCc2ccccc2)N(C(=O)c2csnn2)C2CC2)cc1 (stereo not drawn),0.65,99*,-2,46*,0,-4,0,-2
[O-][n+]1cccc2c(Br)cc(Br)c(O)c21,0.24*,40*,-7,40*,43*,38*,47*,41*
CCc1nnc(NS(=O)(=O)c2ccc(N/C=C/C(=O)c3ccc(C)cc3)cc2)s1,·,17*,-7,11*,4,0,1,1
CCCN1CCN(C(=O)c2cc3c(s2)-c2ccccc2OC3)CC1,0.72,15*,1,13*,8,23*,7.3*,16
COC(=O)Cn1cc(C(=O)c2ccco2)c2ccccc21,0.71,0,-3,-1,1,·,·,·
O=C(/C=C/c1ccccc1Cl)c1ccccc(=O)c1O,0.66,15*,-3,9,3,8,8.3*,5
O=C(O)c1ccccc1NC(c1ccccc1)c1ccc2cccnc2c1O (stereo not drawn),·,·,12,·,10,·,·,·
CCCCNC1=CC(=O)C(NCCCC)=CC1=O,0.69,·,9,·,4,·,·,·
COc1cc(NC(=O)c2cc(C3CC3)on2)c(OC)cc1Cl,0.76,98*,7,77*,-1,-2,2,0
COc1c(O)c(O)c2oc(-c3ccccc3)cc(=O)c2c1OC,0.69,16*,0,7,10,14*,9.2*,15
SMILES,E coli growth-1,AddAB inh,Tat transport,E coli growth-2,phage Ecoli inh,AddAB conf,RecBCD counter,Bact viability
O=c1[nH]c(=S)ccn1C1OC(CO)C(O)C1O (stereo not drawn),0.76,12*,-4,5,5,1,3,1
Cc1ccccc1COc1ccc(/C=N/NC(=O)c2nnn(-c3nonc3N)c2CN2CCC(C)CC2)cc1,·,1,5,-1,4,·,·,·
NC(=NOC(=O)c1ccccc1Cl)c1ncc([N+](=O)[O-])s1,0.6,·,·,·,·,·,·,·
Cc1cc(N/N=C/c2ccc(O)cc2O)nc(-c2ccccc2O)n1,·,14*,1,4,·,17*,7.1*,9
CCC(=O)NC(c1ccco1)c1cc(Cl)c2cccnc2c1OC (stereo not drawn),0.68,0,-20,-1,1,·,·,·
O=C1C(Nc2ccccc2)=C/C(=N/S(=O)(=O)c2cccs2)c2ccccc21,·,17*,13,3,·,1,4.7*,-4
N/C(=N/OC(=O)c1ccccc1Cl)c1ncc([N+](=O)[O-])s1,·,14*,-11,10*,3,37*,3,9
Cc1ccc2nc(/C(C#N)=C\c3ccc([N+](=O)[O-])o3)[nH]c2c1,0.6,43*,-18,10*,6,67*,5.2*,15
CCn1cc(C(=O)NC(C)C)c(=O)c2cc(F)c(N3CCN(C(=O)c4ccco4)CC3)cc21,0.087*,89*,9,82*,5,99*,1,35*
Cc1ccc(C)c(/C=C/C(=O)c2ccccc(=O)c2O)c1,0.67,15*,-1,12*,8,2,6.5*,-1
O=C(NCc1ccccn1)c1cccc(NS(=O)(=O)c2ccc(Br)cc2)c1,0.67,3,-4,2,3,·,·,·
CC(C)C[C@@H]1CN=C(N)N1C[C@@H]1CCCN1C[C@H](C)N1C[C@@H](Cc2ccccc2)N(CCCC2CCCC2)C1=N,·,2,-2,3,1,·,·,·
CCn1cc(C(=O)NCc2ccncc2)c(=O)c2cc(F)c(N3CCN(C(=O)c4ccco4)CC3)cc21,0.071*,98*,·,92*,3,99*,8.0*,88*
CCc1nnc(NS(=O)(=O)c2ccc(N/C=C\C(=O)c3ccc(C)cc3)cc2)s1,0.77,20*,0,13*,10,0,2,1
COc1ccc2c(C(=O)CN3CC(C)OC(C)C3)c[nH]c2c1 (stereo not drawn),0.75,0,2,2,1,·,·,·
CCOC(=O)[C@@H]1[C@H]2COc3cc(OC)ccc3[C@@H]2N2C(=O)N(c3ccc(C(F)(F)F)cc3)C(=O)[C@@]12C,·,2,2,1,3,·,·,·
CC(=O)Oc1cc(O)c2c(=O)c(OC(C)=O)c(-c3ccc(OC(C)=O)c(OC(C)=O)c3)oc2c1,0.62,16*,14,9,·,14*,4.2*,9
Cc1ccc(-n2c(-c3ccc(Br)cc3)c[n+]3c2CCc2ccc4cccnc4c2-3)cc1,0.49*,31*,-8,24*,5,76*,5.5*,21
C[n+]1cccc2c(Br)ccc([O-])c21,0.65,1,2,-4,2,·,·,·
O=S(=O)(c1cccc(-c2n[nH]c(=S)n2-c2ccccc2Cl)c1)N1CCOCC1,0.69,0,-1,-2,1,·,·,·
COC(=O)c1cc(C(=O)OCC(=O)N(C)C2CCS(=O)(=O)C2)cc([N+](=O)[O-])c1 (stereo not drawn),0.7,22*,0,12*,1,-2,-1,-2
